Sampled rows, rich in hits. Any-hit rate of the full collection: about 19%.
IL1B secr inh = inhibitors of inflammasome signaling (IL-1 beta secretion); activity change, % at 57.5 µM; THP-1 LPS/ATP IL-1B secretion, AlphaLISA, 16 h; hits give low values; actives 4.7% (n = 360,000); in the data active = activity change below about -50%; inconclusive = mostly about -30% to -49%; note: % is set by controls: 0 for no effect and ±100 for the full control effect
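THP-1 cells pretreated 1 hr with compounds (up to 57.5 uM final), then stimulated with LPS (250 ng/mL final) plus ATP (1.25 mM final); secreted IL-1B measured by AlphaLISA after 16 hr, decreased signal indicating inhibition.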
DT40 TDP1 no CPT = qHTS for Inhibitors of human tyrosyl-DNA phosphodiesterase 1 (TDP1): qHTS in cells in absence of CPT; DT40 Tdp1-/- hTDP1 cells, no CPT, ATP luminescence, 48 h; AID 686978, 2013; Potency, µM (doses to about 46.2 µM), inactives show at the top dose activity change, negative = growth inhibition, most hits filed as inhibitors; actives 15% (n = 420,000); note: potency is the fitted concentration of half-maximal effect; % is set by controls: 0 for no effect and ±100 for the full control effect; nearly all actives have a fitted effect of over 55% in size
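Chicken DT40 Tdp1-/- cells stably complemented with human TDP1 were seeded at 400 cells/well with DMSO in place of 20 nM camptothecin. After compound pinning, cells grew at least 48 hr at 37 °C; viability read by CellTiter-Glo luminescence.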
TGFb SMAD3 inh = inhibitors of TGF-b signaling; actives 1.2% (n = 410,000); Potency, µM (highest dose often 46.1 µM), for inactives: top-dose activity, negative = inhibition, actives largely listed as inhibitors; HepG2 CAGA-GFP TGF-b/SMAD3 reporter, GFP fluorescence, 18 h; TGF-beta stimulated, 500 pg/mL final; note: potency is the fitted concentration of half-maximal effect; % is set by controls: 0 for no effect and ±100 for the full control effect; nearly all actives have a fitted effect of over 65% in size
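HEPG2 CAGA-GFP, 1000 cells/well; 2 h settle, 37 C; cpd via pin tool; TGF-b 500 pg/mL final; 18 h, 37 C; GFP imaging ex488/em500-530; %Activity normalised to -TGF-b and +DMSO controls; CRC fit, curve class.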
HepG2 tox = counter-screen for TGF-b inhibitors: cytotoxicity in HepG2 cells; actives 0.76% (n = 410,000); Potency, µM (series often up to 46.1 µM), without a hit: top-dose activity change, negative = cytotoxicity, hits mostly cytotoxic; AID 588856; HepG2 CAGA-GFP viability, ATP luminescence, 18 h; note: potency is the fitted concentration of half-maximal effect
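CellTiter-Glo luminescence gave cytotoxicity after 18 hours at 37 degrees C. The cells were HepG2 CAGA-GFP in 1% FBS DMEM, stimulated with 500 pg/mL TGF-beta after compound addition. %Activity was normalised to no-cell wells (complete cell-killing) and DMSO (no toxicity), and curves were fitted and classified.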
TDP1 cell CPT = DT40-hTDP1 cell growth loss with CPT; chicken DT40 Tdp1-/-;hTDP1 cells + 20 nM CPT, ATP luminescence, 48 h; Potency, µM (top dose mostly 46.2 µM), inactives show at the top dose activity change, negative = growth inhibition, hits mostly inhibitors; actives 12% (n = 420,000); AID 686979; note: potency is the fitted concentration of half-maximal effect; % is set by controls: 0 for no effect and ±100 for the full control effect; nearly all actives have a fitted effect of over 55% in size
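Chicken DT40 Tdp1-/- cells stably complemented with human TDP1 were seeded at 400 cells/well in medium containing 20 nM camptothecin, exposed to pin-transferred compounds, and grown at 37 °C for at least 48 hr. Viability was read as ATP luminescence.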
TDP1 block = inhibitors of human tyrosyl-DNA phosphodiesterase TDP1. Q9NUW8. recombinant TDP1, AlphaScreen DNA substrate cleavage. Potency, µM (titrated, usually from 130 µM), without a hit: top-dose activity change, negative = inhibition, usual class: inhibitors. actives 0.28% (n = 350,000). AID 485290; note: potency is the fitted concentration of half-maximal effect; % is set by controls: 0 for no effect and ±100 for the full control effect; nearly all actives have a fitted effect of over 40% in size
Target sequence (Q9NUW8 whole entry, looked up): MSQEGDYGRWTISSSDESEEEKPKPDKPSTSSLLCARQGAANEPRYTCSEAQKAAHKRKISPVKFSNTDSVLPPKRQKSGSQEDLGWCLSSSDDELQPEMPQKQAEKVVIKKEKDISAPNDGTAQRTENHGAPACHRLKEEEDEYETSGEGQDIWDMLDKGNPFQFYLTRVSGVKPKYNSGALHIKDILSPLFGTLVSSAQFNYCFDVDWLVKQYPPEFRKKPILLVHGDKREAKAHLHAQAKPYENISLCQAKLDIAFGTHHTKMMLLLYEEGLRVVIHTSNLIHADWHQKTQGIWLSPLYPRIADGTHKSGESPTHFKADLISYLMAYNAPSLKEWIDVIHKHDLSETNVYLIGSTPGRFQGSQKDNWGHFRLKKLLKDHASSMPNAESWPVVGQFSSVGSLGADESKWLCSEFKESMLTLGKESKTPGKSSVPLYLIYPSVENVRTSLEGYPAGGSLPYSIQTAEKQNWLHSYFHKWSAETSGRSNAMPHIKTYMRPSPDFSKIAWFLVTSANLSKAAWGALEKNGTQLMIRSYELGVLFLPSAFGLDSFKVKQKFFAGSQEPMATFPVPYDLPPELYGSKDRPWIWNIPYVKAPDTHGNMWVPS
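AlphaScreen read-out: signal falls as enzyme removes the 3' tyrosine-FITC from a 5'-biotinylated DNA oligo (15 nM, 5 min, RT). Enzyme was E. coli-made recombinant Tdp1 at 1 nM, exposed to compound for 15 min beforehand; beads 10 ug/ml, 10 min.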
Starred values were filed as active, the others as inactive; ? = inconclusive; . = not tested or not shown; [ ] = dose if it differs, or a comment. Unless noted, calls come from the whole dose curve; as a rule, active = well fitted curve in the direction sought with a large enough effect; inconclusive = small, poorly fitted or top-dose-only effect, or another doubt; inactive = no such curve, though single readings can be large; an effect the other way counts as inactive or inconclusive.

SMILES | IL1B secr inh | DT40 TDP1 no CPT | TGFb SMAD3 inh | HepG2 tox | TDP1 cell CPT | TDP1 block
CCC(Sc1nnc(-c2ccc(F)cc2)c(-c2ccc(F)cc2)n1)C(=O)NC1CCCC1 (centres undefined) | . | ? | 9% | -7% | -24% | 3%
CS(=O)(=O)c1ncc(N(Cc2ccco2)Cc2cccs2)c(C(=O)Nc2ccccc2F)n1 | . | 21µM* | ? | 7% | ? | 5%
COc1cc(OC)cc(C(=O)Oc2c(CN3CCOCC3)cc(Cl)c3cccnc23)c1 | -6 | ? | ? | -121% | ? | 5%
CN(N=O)C(=O)N[C@H]1C(O)C(O)C(CO)O[C@@H]1O (some centres undefined) | . | -12% | . | . | 1% | -4%[56.1 µM]
O=C(COC(=O)c1ccccc1C(=O)c1ccccc1)NCCc1ccc(Cl)cc1Cl | -85* | 21µM* | -15% | -29% | ? | 3%
COc1ccc(S(=O)(=O)N2CCC(C(=O)N3CCN(c4ccccc4OC)CC3)CC2)cc1 | -12 | ? | -20% | -17% | ? | 7%
Fc1ccccc1Sc1ccccc1CNC1=NCCN1 | -20 | 13µM* | 19% | 1% | 21µM* | 1%
O=C(CSCc1ccc(Cl)cc1)Nc1cc([N+](=O)[O-])ccc1O | ? | 18µM* | ? | -8% | ? | 0%
N#CCCN(C(=O)COC(=O)C1CCN(S(=O)(=O)c2ccc3c(c2)OCCO3)CC1)c1ccccc1 | 17 | -23% | 0% | 4% | 0% | 2%
C/C(=N/NC(=O)CNc1ccc(C)cc1)c1ccc(Br)s1 | -1 | 18µM* | -18% | -10% | 18µM* | 7%
COc1ccc(CNC(=O)Cn2c(=O)nc(-c3ccccc3F)c3cc(Cl)ccc32)cc1OC | . | 0% | -6% | -4% | -9% | 4%
CC1=C(C(=O)Nc2ccccc2)C(c2ccc[nH]2)n2ncnc2N1 (centres undefined) | . | ? | 12% | 8% | ? | .
CC(C)c1nc2c(c(=O)c3ccccc3n2C)c(=O)n1CCc1ccccc1 | . | 9.2µM* | ? | -40% | ? | -1%
O=C(CN1CCN(c2ccccn2)CC1)Nc1ccc(Cl)c(C(F)(F)F)c1 | -9 | 18µM* | 8% | 30% | 18µM* | 0%
CCCNc1ncnc2onc(C)c12 | 11 | ? | ? | -18% | -21% | 3%
O=C(Cn1ncc(Cl)c(Cl)c1=O)c1ccc(Cl)cc1 | -68* | 2.6µM* | ? | 18µM* | 2.9µM* | 4%[56.1 µM]
Cc1ccc(NC(=O)c2nc(S(C)(=O)=O)ncc2N(Cc2ccccc2)Cc2ccco2)c(C)c1 | . | 18µM* | 0% | -5% | 13µM* | 1%
CCOC(=O)N1CCN(c2c(N3CCc4ccccc4C3)c(=O)c2=O)CC1 | 0 | -20% | ? | 6% | ? | -4%
c1ccc(-c2ccc(C3=Nn4c(Cn5nnc6ccccc65)nnc4SC3)cc2)cc1 | -57* | ? | ? | -24% | 23µM* | 3%
COc1cc(C)c(C(=O)CSc2nnc(CNC(=O)c3ccco3)n2C)cc1C | -7 | -18% | 1% | -19% | -2% | -5%
